Test results from PubChem BioAssay (Tox21).
Inconclusive results are not listed. Activity calls are given as the source filed them. Unless noted, calls come from the whole dose curve; as a rule, active = well fitted curve in the direction sought with a large enough effect in the repeat runs; inconclusive = weak or mixed curves; inactive = no such curve, though single readings can be large; an effect the other way counts as inactive or inconclusive.

Assays:
[1] = qHTS assay to identify small molecule antagonists of the estrogen receptor alpha (ER-alpha) signaling pathway using the BG1 cell line in the presence of 0.1 nM 17-beta-estradiol - cell viability counter screen (AID 1259241); note: nearly all actives have a fitted effect of over 40% in size
Outline: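 In this screen, hormone-deprived VM7Luc4E2 cells were seeded at 4,000 per well, dosed with compound and 0.1 nM estradiol final, and incubated 22 hr at 37C and 5% CO2; fluorogenic live-cell protease signal reported viability.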

[2] = qHTS assay to identify small molecule antagonists of the androgen receptor (AR) signaling pathway using the MDA cell line in the presence of 0.5 nM R1881 - cell viability counter screen (AID 1259242); note: nearly all actives have a fitted effect of over 45% in size
Outline: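 MDA-kb2 cells (human breast carcinoma, stably carrying MMTV-luciferase reporter) were exposed to compounds with 0.5 nM R1881 (final) for 16 hr at 37C, 0% CO2; viability then read as live-cell protease fluorescence (CellTiter-Fluor, 30 min) in the same wells.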

[3] = qHTS assay to identify small molecule HDAC inhibitors (AID 1259364); note: top concentration of the series differs between compounds; nearly all actives have a fitted effect of over 45% in size
Outline: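 Wild-type HCT-116 cells were plated overnight, exposed to compounds for 2 h at 37 °C, then given HDAC-Glo class I/II luminogenic reagent for 30 min at room temperature before luminescence was read.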

[4] = qHTS assay to identify small molecule HDAC inhibitors - cell viability counter screen (AID 1259365); note: series mostly up to about 92 µM; nearly all actives have a fitted effect of over 50% in size
Outline: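 Measured quantity is CellTiter-Glo luminescence from wild-type HCT-116 cells after compound incubation of 2hr at 37C, 5% CO2; reagent developed 30min at room temperature.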

[5] = qHTS assay to identify small molecule agonists of the sonic hedgehog signaling (Shh) pathway - cell viability counter screen (AID 1259366); note: nearly all actives have a fitted effect of over 50% in size
Outline: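 In quantitative high-throughput format, 3T3 Gli1-Luc cells were exposed to compounds for 24hr and multiplexed for viability using CellTiter-Fluor, incubated 1hr at 37C before the fluorescence read.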

[6] = qHTS assay to identify small molecule antagonists of the sonic hedgehog signaling (Shh) pathway - cell viability counter screen (AID 1259367); note: nearly all actives have a fitted effect of over 55% in size
Outline: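 Cells: 3T3 Gli1-Luc, 2,000/well, 4 hr pre-incubation. Compounds in DMSO, then conditioned medium. Incubation 24 hr, 37C, 5% CO2. CellTiter-Fluor at 23 hr, 1 hr, fluorescence.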

[7] = qHTS assay to identify small molecule agonists of the sonic hedgehog signaling (Shh) pathway (AID 1259368; calls by dose curve; note: series mostly up to about 92 µM; nearly all actives have a fitted effect of over 15% in size)
Outline: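 NIH/3T3-derived 3T3Gli1-Luc cells carrying a stably integrated Gli1 response element–firefly luciferase reporter were plated, left 4 hr at 37 C, then given compounds in DMSO for 24 hr. Luminescence was read 30 min after adding luciferase reagent.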

[8] = biological target: Estrogen receptor beta (Homo sapiens) (UniProt Q92731); assay: qHTS assay to identify small molecule agonists of the estrogen receptor beta (ER-beta) signaling pathway (AID 1259377; active = well fitted activation curve with a large enough effect in the signal ratio in the repeat runs, not every such curve was filed as active; the % refers to the signal ratio)
Chain of Estrogen receptor beta (Homo sapiens) (Q92731 whole entry, looked up): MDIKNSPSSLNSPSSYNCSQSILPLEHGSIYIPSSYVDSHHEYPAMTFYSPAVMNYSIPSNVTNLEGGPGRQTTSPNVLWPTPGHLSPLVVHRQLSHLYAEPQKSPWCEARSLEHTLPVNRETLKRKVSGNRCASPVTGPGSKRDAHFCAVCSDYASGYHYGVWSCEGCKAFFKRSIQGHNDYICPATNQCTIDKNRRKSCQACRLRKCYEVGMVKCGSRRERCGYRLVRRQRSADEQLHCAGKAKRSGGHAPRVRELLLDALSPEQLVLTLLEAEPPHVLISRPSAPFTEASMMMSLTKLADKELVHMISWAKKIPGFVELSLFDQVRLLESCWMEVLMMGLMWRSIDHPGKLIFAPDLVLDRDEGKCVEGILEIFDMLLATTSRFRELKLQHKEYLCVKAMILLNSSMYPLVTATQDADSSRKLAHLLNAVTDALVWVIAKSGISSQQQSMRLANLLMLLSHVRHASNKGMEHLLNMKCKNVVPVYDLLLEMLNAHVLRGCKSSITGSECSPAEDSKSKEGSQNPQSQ
Outline: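 Reporter cells (HEK293T, ER-beta-UAS-bla) receive compounds or DMSO after a 6 hr pre-incubation. They then incubate 16 hr at 37C/5% CO2, and fluorescence from LiveBLAzer B/G substrate is measured after 2 hours at room temperature.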

[9] = biological target: Estrogen receptor beta (Homo sapiens) (UniProt Q92731); assay: qHTS assay to identify small molecule antagonists of the estrogen receptor beta (ER-beta) signaling pathway (AID 1259378; active = well fitted inhibition curve with a large enough effect in the signal ratio in the repeat runs, not every such curve was filed as active; the % refers to the signal ratio)
Outline: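 Antagonist mode: compounds added to beta-lactamase reporter HEK293T ER-beta-UAS cells stimulated with E2 (1nM final), 16 hr at 37C. LiveBLAzer B/G FRET substrate, 2 hours room temperature, fluorescence read-out.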

[10] = qHTS assay to identify small molecule agonists of the androgen receptor (AR) signaling pathway in the presence of an antagonist - cell viability counter screen (AID 1259379); note: series mostly up to about 92 µM; nearly all actives have a fitted effect of over 25% in size
Outline: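 MDA-kb2 human breast carcinoma cells (stable MMTV-luciferase, AR/GR responsive) were seeded 3,000 cells/well, pre-incubated 5 hr at 37C without CO2, then given 3.0uM nilutamide and compounds at 15 concentrations for 16 hr. Viability was read by CellTiter-Fluor fluorescence.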

[11] = qHTS assay to identify small molecule agonists of the estrogen receptor beta (ER-beta) signaling pathway - cell viability counter screen (AID 1259380); note: nearly all actives have a fitted effect of over 30% in size
Outline: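 ER-beta-UAS-bla HEK293T cells in medium with 2% charcoal-stripped FBS were preincubated 6 hr at 37C, dosed with compound in DMSO for 16 hr, then after the bla read, CellTiter-Glo was added for 30 min at room temperature; luminescence recorded.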

[12] = qHTS assay to identify small molecule antagonists of the estrogen receptor beta (ER-beta) signaling pathway - cell viability counter screen (AID 1259382);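 note: HEK293T cells carrying ER-beta-UAS-bla reporter stimulated with estradiol; series mostly up to about 92 µM; nearly all actives have a fitted effect of over 55% in size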
Outline: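 ER-beta-UAS-bla HEK293T cells (2,000/well, 2% charcoal-stripped FBS) were pre-incubated 6 hr at 37C, then given compound plus 1nM final 17-beta-estradiol for 16 hr. Viability was read in the same wells by CellTiter-Glo luminescence after 30 min at room temperature.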

[13] = qHTS assay to identify small molecule agonists or antagonists of the thyroid stimulating hormone receptor (TSHR) signaling pathway - wild type cell line counter screen (AID 1259384; calls by dose curve)
Outline: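 Counter screen in untransfected Hek293: compounds (15-point titration, triplicate) plus phosphodiesterase inhibitor Ro20-1724 added after 18 h plating; 30 min RT. Intracellular cAMP via competitive d2/cryptate immunoassay, 1 h incubation.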

[14] = biological target: Thyrotropin receptor (Homo sapiens) (UniProt P16473); assay: qHTS assay to identify small molecule antagonists of the thyroid stimulating hormone receptor (TSHR) signaling pathway (AID 1259385; calls by dose curve; note: nearly all actives have a fitted effect of over 20% in size)
Chain of Thyrotropin receptor (Homo sapiens) (P16473 whole entry, looked up): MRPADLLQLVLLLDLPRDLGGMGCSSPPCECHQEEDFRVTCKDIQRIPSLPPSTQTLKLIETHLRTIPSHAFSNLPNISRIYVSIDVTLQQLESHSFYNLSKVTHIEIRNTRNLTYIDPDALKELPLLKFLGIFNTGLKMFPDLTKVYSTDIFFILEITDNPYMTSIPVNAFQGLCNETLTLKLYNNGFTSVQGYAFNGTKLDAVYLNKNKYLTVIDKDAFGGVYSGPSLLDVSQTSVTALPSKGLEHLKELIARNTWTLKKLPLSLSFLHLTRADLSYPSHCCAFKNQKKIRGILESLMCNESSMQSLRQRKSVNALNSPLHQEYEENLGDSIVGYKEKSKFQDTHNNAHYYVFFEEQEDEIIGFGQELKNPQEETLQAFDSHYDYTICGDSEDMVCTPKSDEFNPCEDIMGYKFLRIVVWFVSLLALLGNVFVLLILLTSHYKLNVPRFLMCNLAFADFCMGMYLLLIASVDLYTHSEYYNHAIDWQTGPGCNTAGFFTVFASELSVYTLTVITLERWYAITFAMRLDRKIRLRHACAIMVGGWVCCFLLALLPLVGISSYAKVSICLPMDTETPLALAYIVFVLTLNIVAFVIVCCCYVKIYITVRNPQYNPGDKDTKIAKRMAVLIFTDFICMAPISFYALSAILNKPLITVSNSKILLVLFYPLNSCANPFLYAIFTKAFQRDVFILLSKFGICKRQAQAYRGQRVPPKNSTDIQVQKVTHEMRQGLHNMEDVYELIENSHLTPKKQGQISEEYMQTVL
Outline: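 Antagonist mode: compound-treated TSHR-expressing HEK293 cells were stimulated with 1.5 ng/mL TSH (final) in presence of Ro20-1724 for 30 min at RT. HTRF cAMP detection after 1 h; each compound tested at 15 concentrations, triplicate.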

[15] = qHTS assay to identify small molecule antagonists of the sonic hedgehog signaling (Shh) pathway (AID 1259369; calls by dose curve; note: nearly all actives have a fitted effect of over 45% in size)
Outline: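 NIH/3T3-derived 3T3Gli1-Luc cells with stably integrated Gli1-Luc reporter were preincubated 4hr at 37 C, then given compounds in DMSO plus Shh conditioned medium and incubated 24hr. Firefly luciferase luminescence read after 30min reagent at room temperature.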

[16] = biological target: Estrogen receptor (Homo sapiens) (UniProt P03372); assay: qHTS assay to identify small molecule agonists of the estrogen receptor alpha (ER-alpha) signaling pathway in the presence of an antagonist (AID 1259383; calls by dose curve; note: top concentration of the series differs between compounds; nearly all actives have a fitted effect of over 15% in size)
Chain of Estrogen receptor (Homo sapiens) (P03372 whole entry, looked up): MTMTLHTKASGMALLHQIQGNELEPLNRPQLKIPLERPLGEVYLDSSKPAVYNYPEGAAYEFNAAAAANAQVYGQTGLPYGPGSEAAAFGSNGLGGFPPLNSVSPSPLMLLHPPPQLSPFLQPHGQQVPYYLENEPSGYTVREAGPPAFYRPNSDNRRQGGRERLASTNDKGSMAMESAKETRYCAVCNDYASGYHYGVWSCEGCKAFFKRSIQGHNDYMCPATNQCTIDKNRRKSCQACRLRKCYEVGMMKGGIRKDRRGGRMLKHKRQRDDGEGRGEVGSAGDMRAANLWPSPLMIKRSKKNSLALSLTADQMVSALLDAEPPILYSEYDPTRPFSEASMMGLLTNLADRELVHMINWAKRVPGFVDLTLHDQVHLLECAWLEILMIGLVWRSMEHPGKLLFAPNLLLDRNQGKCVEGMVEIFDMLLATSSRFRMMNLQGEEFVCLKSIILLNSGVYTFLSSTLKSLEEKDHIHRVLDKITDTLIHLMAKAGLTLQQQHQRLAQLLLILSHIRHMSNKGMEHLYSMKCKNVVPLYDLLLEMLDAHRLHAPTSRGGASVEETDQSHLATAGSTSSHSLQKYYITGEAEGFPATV
Outline: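 VM7Luc4E2 cells (endogenous full-length ER-alpha, 4×ERE-luciferase) were precultured 5 days in phenol red-free medium with 10% charcoal-stripped FBS, given 10.0nM ICI-182,780 (final), then treated with compounds at 15 concentrations for 22hr at 37C; luminescence read with ONE-Glo.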

[17] = qHTS assay to identify small molecule phospholipidosis (PLD) inducers (AID 1259344; active = well fitted curve in the direction sought with a large enough effect; an effect the other way counts as inactive or inconclusive)
Outline: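 Phospholipidosis is scored by imaging LipidTOX-stained pits in HepG2 cells exposed to compound for 24 h at 37 C; pit counts and integrated intensities per well and per cell serve as outputs.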

[18] = biological target: Androgen receptor (Homo sapiens) (UniProt P10275); assay: qHTS assay to identify small molecule antagonists of the androgen receptor (AR) signaling pathway using the MDA cell line in the presence of 0.5 nM R1881 (AID 1259243); note: nearly all actives have a fitted effect of over 50% in size
Chain of Androgen receptor (Homo sapiens) (P10275 whole entry, looked up): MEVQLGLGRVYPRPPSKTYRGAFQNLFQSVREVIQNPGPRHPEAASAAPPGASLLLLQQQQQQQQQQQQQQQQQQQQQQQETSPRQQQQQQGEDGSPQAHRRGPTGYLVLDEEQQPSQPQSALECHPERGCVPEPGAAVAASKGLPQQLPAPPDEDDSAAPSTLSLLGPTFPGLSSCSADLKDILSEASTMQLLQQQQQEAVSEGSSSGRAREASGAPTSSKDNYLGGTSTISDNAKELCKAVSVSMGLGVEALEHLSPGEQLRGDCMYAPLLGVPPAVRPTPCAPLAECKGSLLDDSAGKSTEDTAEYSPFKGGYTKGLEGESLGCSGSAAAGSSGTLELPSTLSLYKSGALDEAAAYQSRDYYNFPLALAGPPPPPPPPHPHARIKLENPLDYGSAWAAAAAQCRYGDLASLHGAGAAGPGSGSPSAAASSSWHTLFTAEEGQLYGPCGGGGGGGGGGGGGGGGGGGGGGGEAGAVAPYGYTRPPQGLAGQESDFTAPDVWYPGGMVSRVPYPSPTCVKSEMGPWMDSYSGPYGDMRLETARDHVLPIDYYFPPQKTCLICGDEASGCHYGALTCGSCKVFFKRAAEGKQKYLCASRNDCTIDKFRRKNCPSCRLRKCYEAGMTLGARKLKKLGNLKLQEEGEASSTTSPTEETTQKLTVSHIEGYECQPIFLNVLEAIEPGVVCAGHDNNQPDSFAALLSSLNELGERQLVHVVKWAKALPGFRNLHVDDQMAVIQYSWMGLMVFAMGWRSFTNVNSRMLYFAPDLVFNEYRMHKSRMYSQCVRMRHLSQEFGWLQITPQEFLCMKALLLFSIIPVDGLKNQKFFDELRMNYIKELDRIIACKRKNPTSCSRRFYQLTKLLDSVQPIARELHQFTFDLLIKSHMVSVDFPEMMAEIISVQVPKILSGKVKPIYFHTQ
Outline: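 MDA-kb2 human breast carcinoma cells carrying an MMTV-luciferase reporter (AR- and GR-responsive) were plated, rested 5 hr at 37C, dosed with compounds, then stimulated with 0.5 nM R1881 (final) for 16 hr; luminescence was read after ONE-Glo.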

[19] = biological target: Estrogen receptor (Homo sapiens) (UniProt P03372); assay: qHTS assay to identify small molecule antagonists of the estrogen receptor alpha (ER-alpha) signaling pathway using the BG1 cell line in the presence of 0.1 nM 17-beta-estradiol (AID 1259244); note: nearly all actives have a fitted effect of over 50% in size
Outline: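 VM7Luc4E2 cells (endogenous full-length ER-alpha, stable 4xERE-luciferase) were grown 5 days in phenol red-free medium with charcoal-stripped FBS, then exposed 22 h at 37C to compounds plus 0.1 nM (final) 17beta-estradiol; ONE-Glo luminescence read-out.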

[20] = biological target: Androgen receptor (Homo sapiens) (UniProt P10275); assay: qHTS assay to identify small molecule agonists of the androgen receptor (AR) signaling pathway in the presence of an antagonist (AID 1259381; calls by dose curve; note: nearly all actives have a fitted effect of over 15% in size)
Outline: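 MDA-kb2 human breast carcinoma cells carrying an MMTV-luciferase reporter (AR- and GR-responsive) were treated with compounds at 15 concentrations plus 3.0uM final nilutamide for 16hr at 37C without CO2; luminescence was read after ONE-Glo addition.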

Measured: Potency

CC1(C)[C@@H]2CC[C@@]1(C)[C@H](O)C2
not listed: [15] | [16] | [17] | [18] | [19] | [20]
inactive: all other assays above

C1CCC2=NCCCN2CC1
not listed: [14] | [15] | [16] | [17] | [18] | [19] | [20]
inactive: all other assays above

CNCCO
not listed: [11] | [12] | [16] | [17] | [18] | [19] | [20]
inactive: all other assays above

O=CN(CCO)CCO
not listed: [15] | [16] | [17] | [18] | [19] | [20]
inactive: all other assays above

CCOC(=O)C1=NOC(c2ccccc2)(c2ccccc2)C1
not listed: [15] | [17] | [18] | [19] | [20]
inactive: all other assays above

O=S(=O)(O)c1cccc2ccccc12
not listed: [8] | [9] | [16] | [17] | [18] | [19] | [20]
inactive: all other assays above

C=CN1CCCCCC1=O
not listed: [16] | [17] | [18] | [19] | [20]
inactive: all other assays above

CC1OC1C1CCC2(C)OC2C1 (stereo not given)
not listed: [15] | [17] | [18] | [19] | [20]
inactive: all other assays above

Cc1ccccc1N=C(N)N=C(N)N
not listed: [8] | [9] | [12] | [16] | [17] | [18] | [19] | [20]
inactive: all other assays above

O=C(O)CNC(=O)c1ccc(CO)o1
not listed: [8] | [9] | [13] | [14] | [17] | [18] | [19] | [20]
inactive: all other assays above

OCCCCCO
not listed: [12] | [17] | [18] | [19] | [20]
inactive: all other assays above

O=C(c1ccccc1)C1(O)CCCCC1
not listed: [16] | [17] | [18] | [19] | [20]
inactive: all other assays above

c1ccc2sc(SN3CCOCC3)nc2c1
not listed: [2] | [3] | [16] | [18] | [19] | [20]
inactive: all other assays above

CCCCCCCCCC[N+](C)(C)[O-]
not listed: [1] | [13] | [14] | [17]
inactive: all other assays above

COc1cccc(OC)c1C(=O)N[C@@H]1C(=O)N2[C@@H]1SC(C)(C)[C@@H]2C(=O)O
not listed: [2] | [8] | [9] | [16] | [18] | [19] | [20]
inactive: all other assays above

CCOc1ccc2nc(S(N)(=O)=O)sc2c1
not listed: [2] | [8] | [9] | [12] | [13] | [14] | [18] | [20]
inactive: all other assays above

NCCCC(N)(C(=O)O)C(F)F (stereo not given)
not listed: [2] | [8] | [9] | [12] | [16] | [18] | [19] | [20]
inactive: all other assays above

CCOc1c(N2CCOCC2)cnn(C)c1=O
not listed: [1] | [17]
inactive: all other assays above

CC1=C(C/C=C(\C)CCC[C@H](C)CCC[C@H](C)CCCC(C)C)C(=O)c2ccccc2C1=O
not listed: [2] | [15] | [16] | [18] | [19] | [20]
inactive: all other assays above
